Assay outcomes: PubChem BioAssay, several laboratories
GRIN3A LBD mod = modulates the human NR3A ligand-binding domain; NR3A LBD differential scanning fluorimetry, Tm shift; 0% = protein alone, 100% = glycine-bound protein; Tm shift relative to glycine control, % at 25 µM; 2.5% of 340,000 active;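 active = melting temperature shift of at least 10% of the positive control shift, at one fixed dose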
NadD block = blocks S. aureus nicotinate mononucleotide adenylyltransferase. purified NadD enzyme, colorimetric absorbance read-out. inhibition, % at 20 µM. 0.78% of 360,000 active. AID 602399; in the data active = inhibition above about 26%
rCAG binder = binds r(CAG) RNA repeats; r(CAG) RNA repeat, TO-PRO-1 dye displacement fluorescence; inhibition, % at 3 µM; 1.3% of 370,000 active;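 active = inhibition above the plate cutoff, the mean of all test compounds on that plate plus 3 SD, cut at about 35% in these data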;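 note: higher means more dye released from RNA so lower well fluorescence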
FAS TE block = blocks the thioesterase domain of human fatty acid synthase; recombinant FAS-TE, OMFH fluorogenic substrate, fluorescence endpoint; inhibition, % at 15 µM; 0.67% of 360,000 active;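 active = compounds whose normalised, plate-corrected inhibition of enzyme fluorescence in the single-dose primary screen is 50% or more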
NadD inh conf = confirmation of Staphylococcus aureus NadD inhibitors | shares compounds with NadD block | purified S. aureus NadD, colorimetric enzyme assay | inhibition, % at 20 µM | 13% of 2,000 active | AID 624309; in the data active = inhibition mostly above about 42%, no sharp cut-off; inactive = mostly below about 42%
Each line names hits and unclear results; the compound was inactive in the other large screens (follow-up assays come after a bar, where shown). Hits are enriched below; roughly 4.3% of the tested compounds scored in any of these assays.

Cc1ccc(C(CCN(Cc2ccccc2)C(=O)c2ccco2)c2ccco2)cc1 (configuration not stated)	NadD block 38 | NadD inh conf inactive
Cc1ccc(-c2nnc(Oc3ccc(NC(=O)c4ccccc4)cc3)c3ccccc23)cc1	NadD block 30 | NadD inh conf inactive
O=C(c1cc2sccc2n1Cc1ccc(F)cc1)N1CCN(c2nc3ccccc3s2)CC1	NadD block 54.5 | NadD inh conf inactive
C/C(=N\NC(=O)c1cccc(N/N=C(\C)c2ccco2)c1)c1ccco1	NadD block 38 | NadD inh conf inactive
O=C(COc1ccc([N+](=O)[O-])cc1)NNC(=O)Nc1ccc([N+](=O)[O-])cc1	none
Cc1cc(N2CCN(C(=O)OC(C)(C)C)C[C@H]2C)ccc1N1CCN(Cc2ccccc2)[C@@H](C)C1	none (no result: GRIN3A LBD mod, NadD block, FAS TE block)
Nc1ccc(O)c(-c2nc3ccccc3s2)c1	NadD block 63 | NadD inh conf inactive
S=c1[nH]nc(COc2ccc(Cl)cc2)n1C1CCCCC1	NadD block 35 | NadD inh conf inactive
COc1ccc(OC)c(/C=N\NC(=O)c2ccc(-c3ccccc3)cc2)c1	none
CC(=O)N1CCCN(C(=O)Cn2cnc3ccccc3c2=O)CC1	none (no result: GRIN3A LBD mod, NadD block, FAS TE block)
O=C(O)c1cccc2cc(-c3ccccc3)oc(=O)c12	none
Cc1cc2cc(CNC(=O)Nc3ccccc3)ccc2[nH]1	NadD block 49 | NadD inh conf inactive
Cc1cccc(-n2nc(C(=O)Nc3ccccc3)n3c(=O)cc(-c4ccccc4)nc23)c1	NadD block 30.1 | NadD inh conf inactive
CN1CCCC1CCSc1ncccc1-c1nc2ccccc2[nH]1 (configuration not stated)	none (no result: GRIN3A LBD mod, NadD block, FAS TE block)
COc1ccccc1OCC(=O)Nc1nc(-c2ccc(S(=O)(=O)N3CCOCC3)cc2)cs1	none
NC(=O)c1ncn([C@@H]2O[C@H](C(=O)N3CCCN(Cc4ccccc4F)CC3)[C@@H](O)[C@H]2O)n1	none (no result: GRIN3A LBD mod, NadD block, FAS TE block)
O=[N+]([O-])c1cc(S(=O)(=O)Nc2cccc(Cl)c2)ccc1N/N=C/c1ccc(N2CCOCC2)cc1	NadD block 28 | NadD inh conf inactive
Cc1cccc(N2CCN(C(=O)CCCCCn3c(=S)[nH]c4ccc(N5CCOCC5)cc4c3=O)CC2)c1C	NadD block 46 | NadD inh conf inactive
Cn1c(=O)c2c([nH]c(=S)n2Cc2ccc(Cl)cc2)n(C)c1=O	NadD block 32 | NadD inh conf inactive
CN(C)Cc1c(C(C)(C)O)[nH]c2cc(F)ccc12	none (no result: GRIN3A LBD mod, NadD block, FAS TE block)
COc1ccc2c(c1)[C@H]1[C@H](CO2)[C@H](c2ccccc2)[C@]2(C)C(=O)Nc3cc(C)ccc3C(=O)N12	none
COc1ccc(/C=C(/NC(=O)c2ccccc2)c2nc3ccccc3[nH]2)cc1OC	none
Cc1ccc2nc(-c3ccc(F)cc3)c(Cc3ccsc3)n2c1	none (no result: GRIN3A LBD mod, NadD block, FAS TE block)
COc1cccc(/C=N/NC(=O)c2ccc(=O)[nH]n2)c1O	none
CC(C)c1cc(C(C)C)c(S(=O)(=O)N2CCCC(C(=O)N3CCN(Cc4ccccc4)CC3)C2)c(C(C)C)c1 (configuration not stated)	none (no result: GRIN3A LBD mod, NadD block, FAS TE block)
O=C(Nc1ccc(N2CCCC2)cc1)c1ccc2ccccc2c1	NadD block 34 | NadD inh conf inactive
N=c1c(S(=O)(=O)c2ccc(Cl)cc2)cc2c(=O)n3ccccc3nc2n1C1CCCCC1	NadD block 43, FAS TE block 65 | NadD inh conf inactive
CCOc1ccc(N=Nc2c(=O)[nH]n3c(=O)c4c([nH]c23)CCCC4)cc1	NadD block 32 | NadD inh conf inactive
O=[N+]([O-])c1cc(CN2CCOCC2)c2cccnc2c1O	none (no result: NadD block, rCAG binder, FAS TE block)
Cc1ccc(NC(=O)CN2C(=O)S/C(=C\c3cccn3-c3cccc(C(=O)O)c3)C2=O)c(C)c1	NadD block 40 (no result: rCAG binder) | NadD inh conf inactive
O=C(Nc1ccc2c(c1)OCO2)N1CCC(c2nc3ccc(Cl)cc3[nH]2)CC1	none (no result: GRIN3A LBD mod, NadD block, FAS TE block)
O=C(NCCc1ccc(Cl)cc1)C(=O)c1c[nH]c2ccccc12	none
C=CCN1C[C@H](COC(=O)c2ccc(C)c(C)c2)Oc2cccc(F)c2S1(=O)=O	none (no result: GRIN3A LBD mod, NadD block, FAS TE block)
CC1(C)Cc2c(c(N3CCOCC3)nc3sc4c(NN)ncnc4c23)CS1	NadD block 34 | NadD inh conf inactive
N#C/C(=C/c1ccccc1OCc1ccc(F)cc1)c1ccc(C(=O)O)cc1	none
Cc1ccccc1CSCC1Nc2ccc(C(=O)NCCc3ccccc3)cc2NC1=O (configuration not stated)	NadD block 45 (no result: GRIN3A LBD mod) | NadD inh conf 74
COc1ccc2ccccc2c1/C=N/NC(=O)c1nnn(-c2nonc2N)c1C(C)C	GRIN3A LBD mod 13, NadD block 33 | NadD inh conf 42
